# YB-1 expr inh: YB-1 expression inhibition; U2OS, qRT-PCR YB-1 vs CDIP delta delta Cp, 16 h; stronger effect = higher value; zero = DMSO, each unit about twofold; delta delta Cp (YB-1 minus CDIP) (concentration not given with the values); 30,000 compounds, 0.37% hits; AID 434959;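 active means delta delta Cp rounded down to an integer at or above 3, about 3 SD of DMSO wells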;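 further: higher means less YB-1 transcript or more CDIP transcript relative to DMSO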
# NOMO-1 viab: STK33 inhibitor candidate reducing NOMO-1 cell viability | NOMO-1 AML viability, CellTiter-Glo luminescence, 72 h | inhibition, % (no concentration beside the values) | 37,000 compounds, 7.5% hits | AID 2330; in the data active means inhibition above about 80%; inconclusive means no clear call, values can overlap the other calls
# PD-1 reverse act: reversal of PD-1 mediated T-cell inhibition | AID 2316 | 29,000 tested, under 10 active | activation, % (concentration not given with the values) | primary human CD4 T cells, PD-L1 beads, CellTiter-Glo 96 h; call rule not given here;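 further: 0% = median vehicle wells and 100% = positive control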
# U2OS ROS induce: cancer cell ROS induction; U2OS ROS induction, H2DCF-DA fluorescence; ROS induction (% of piperlongumine), % at 10 µM; 46,000 compounds, 2% hits; in the data active means ROS induction above about 79%, passing the limit was not always enough; inconclusive means no clear call, values can overlap the other calls;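 further: 0% = DMSO vehicle median and 100% = reference compound median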
# Numbers without * were called inactive; ? = inconclusive; . = no result given. Shown is part of a subset that was picked to be rich in hits.
SMILES,YB-1 expr inh,NOMO-1 viab,PD-1 reverse act,U2OS ROS induce
C[C@H]1CN([C@@H](C)CO)C(=O)c2cc(NC(=O)Nc3ccc(F)cc3)ccc2O[C@H]1CN(C)Cc1ccc2c(c1)OCO2,-0.037,92*,-1,4
Cc1ccc(S(=O)(=O)Nc2ccc3c(c2)CC(=O)N([C@H](C)CO)C[C@H](C)[C@H](CN(C)Cc2ccc(-c4ccccc4)cc2)O3)cc1,0.027,84*,.,29
C=CCNC(=O)[C@@H]1[C@H]2C(=O)O[C@H](c3ccccc3)[C@H](c3ccccc3)N2[C@H](c2ccccc2OCCO)[C@@]12C(=O)Nc1ccc(C#CCC(C(=O)OC)C(=O)OC)cc12,-0.68,.,.,192*
C=C(C)C(=O)O[C@H]1CC(=C)C2C[C@H](O)[C@](O)(CO)C2[C@H]2OC(=O)C(=C)[C@H]12 (some centres not stated),0.43,119*,-13,186*
COc1ccc(S(=O)(=O)N(C)C[C@@H]2Oc3ccc(NC(=O)Nc4ccc(C(F)(F)F)cc4)cc3C(=O)N([C@H](C)CO)C[C@@H]2C)cc1,-0.51,105*,-1,-8
C[C@@H]1CN([C@@H](C)CO)C(=O)Cc2cc(N(C)C)ccc2O[C@@H]1CN(C)Cc1ccccc1,0.13,122*,.,3
Cc1ccnc(NC(c2cccc(F)c2)c2ccc3ccc(C)nc3c2O)c1 (configuration not stated),.,116*,.,.
Cc1ccc(NS(=O)(=O)c2ccc(NC(=O)CN3C(=O)c4cccc5cccc3c45)cc2)cc1,.,.,.,33
Cc1nn2c(CN(c3ccccc3)S(=O)(=O)c3ccccc3)nnc2c2ccccc12,.,12,.,.
C[C@@H]1CN([C@H](C)CO)C(=O)Cc2cc(NC(=O)Cc3cn(C)c4ccccc34)ccc2O[C@@H]1CN(C)Cc1ccc(Cl)c(Cl)c1,-0.045,95*,-3,50
C[C@H]1CN([C@@H](C)CO)C(=O)c2cccc(NC(=O)c3ccc(-c4nccs4)cc3)c2O[C@H]1CN(C)S(=O)(=O)c1cccs1,0.085,15,-3,83*
CC(C)c1ccc(Nc2nc(N3CCCCC3)nc(N3CCCCC3)n2)cc1,.,.,.,3
CCOC(=O)C1CCN(/C=C(\C#N)S(=O)(=O)c2ccccc2)CC1,.,.,.,-7
CC(Sc1ncnc2sc(-c3ccccc3)cc12)C(=O)Nc1cc(Cl)ccc1Cl (configuration not stated),.,-1,1,-4
CCOC(=O)c1ccc(NC(=O)CSc2nc3cc4ccccc4cc3[nH]2)cc1,.,111*,-6,28
C[C@H]1CN([C@@H](C)CO)C(=O)c2cc(NC(=O)Nc3ccccc3)ccc2O[C@H]1CN(C)Cc1ccc(C(F)(F)F)cc1,-0.16,14,1,9
CC1CCC2(C(=O)OC3OC(CO)C(O)C(O)C3O)CCC3(C(=O)O)C(=CCC4C5(C)CCC(O)C(C)(C)C5CCC43C)C2C1C (configuration not stated),1.3,9,1,4
Cc1ccc(S(=O)(=O)N(C)C[C@@H]2Oc3ccc(NC(=O)Nc4ccc(F)cc4)cc3CC(=O)N([C@H](C)CO)C[C@@H]2C)cc1,-0.032,127*,-1,23
C[C@@H]1CN([C@@H](C)CO)C(=O)Cc2cc(NS(=O)(=O)c3cccs3)ccc2O[C@@H]1CN(C)C,-0.21,41,0,128*
O=C1C2C3C=CC(C3)C2C(=O)N1CCC1=CCCCC1 (configuration not stated),.,.,.,-1
C=CCN1C(=O)C(C(C)CC)NC1=S (configuration not stated),.,.,.,-5
Cc1[nH]n(-c2ccccc2)c(=O)c1/C=C1\SC(=S)N(Cc2ccccc2)C1=O,.,.,.,19
CCCCC/C=C\C/C=C\C(O)CCCCCCC(=O)O (configuration not stated),-0.66,33,0,-6
Cc1[nH]c2ccccc2c1C(=O)CSc1nc2sc(C)c(C)c2c(=O)n1-c1ccccc1,.,100*,-1,-4
CC(=O)OC1COC(OC2C(O)C(C)OC(OC3C(OC4CCC5(C)C(CCC6(C)C5CC=C5C7CC(C)(C)CCC7(C(=O)O)CCC56C)C4(C)CO)OCC(O)C3O)C2O)C(O)C1OC(C)=O (configuration not stated),-0.036,122*,-9,-18
Cc1ccc(S(=O)(=O)Nc2ccc3c(c2)C(=O)N([C@H](C)CO)C[C@H](C)[C@@H](CN(C)Cc2ccc(Oc4ccccc4)cc2)O3)cc1,0.19,6,0,29
Cc1cc(C)c(S(=O)(=O)N(CC#N)CC#N)c(C)c1,.,.,.,-9
C[C@@H]1CCCCO[C@H](CN(C)C(=O)c2ccncc2)[C@@H](C)CN([C@H](C)CO)C(=O)c2cc(NC(=O)NC3CCCCC3)ccc2O1,0.12,12,1,123*

# From PubChem
